Bioassay records: PubChem BioAssay, several laboratories
Yp Topo-I inh: Yersinia pestis topoisomerase I inhibitors, primary screen, biochemical, cleavage product accumulation, plate reader, single point | activity, % at 10 µM | 360,000 compounds, 0.064% hits | Y. pestis Topo-I cleavage product accumulation | DNA topoisomerase I (Yersinia pestis CO92); in the data active = activity above about 50%, passing the limit was not always enough
TcdB inh: TcdB glycohydrolase inhibitors, primary screen, biochemical, single point, plate reader. Toxin B (Clostridioides difficile), P18177. TcdB glycohydrolase enzymatic assay. inhibition, % at 9.99 µM. 350,000 compounds, 0.24% hits. AID 652162, 2013; in the data active = inhibition above about 10%
VHR inh abs: VHR1 phosphatase inhibitors, primary screen, biochemical, absorbance, uHTS | Dual specificity protein phosphatase 3 (Homo sapiens), P51452 | recombinant VHR phosphatase, pNPP absorbance | 290,000 compounds, 0.52% hits | inhibition, % at 13.3 µM; in the data active = inhibition above about 50%
Target sequence (P51452 whole entry, looked up): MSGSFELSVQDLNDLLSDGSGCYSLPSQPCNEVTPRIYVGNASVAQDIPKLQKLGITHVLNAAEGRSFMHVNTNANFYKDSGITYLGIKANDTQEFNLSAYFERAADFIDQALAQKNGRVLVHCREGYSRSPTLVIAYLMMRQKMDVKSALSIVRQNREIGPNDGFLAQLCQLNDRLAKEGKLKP
Vc quorum ag: inducers of Vibrio cholerae quorum light production without autoinducers, primary screen, BH1578 luxS cqsA deficient, single point. AID 588436, 2011. V. cholerae BH1578 lux reporter, luminescence, 6 h. activation, % at 18.7 µM. 350,000 compounds, 0.16% hits; in the data active = activation mostly above about 9.7%, no sharp cut-off
Mtb BioA inh: M. tuberculosis BioA enzyme inhibitors, primary screen, biochemical, plate reader, single point, HTS | 7,8-diaminopelargonic acid synthase BioA (Mycobacterium tuberculosis) | purified M. tuberculosis BioA enzyme | inhibition, % at 9.99 µM | 360,000 compounds, 0.096% hits; in the data active = inhibition above about 40%
PfHsp40 rescue: rescue of yeast from PfHsp40 toxicity, primary screen, S. cerevisiae, ATP luminescence; growth rescue, % at 12.5 µM; AID 504582, 2011; 340,000 compounds, 0.68% hits; S. cerevisiae expressing PfHsp40, growth rescue; in the data active = growth rescue above about 28%, passing the limit was not always enough;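 also: yeast W303a lacking pdr1 and pdr3 grown in galactose medium; growth measured after three days at 30 °C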
* hit, by the source's call; i = inactive; . = no result shown; ! = a repeat was not active. Compounds with a hit are over-represented: about 1.2% of the library has one in this group of screens.

SMILES | Yp Topo-I inh | TcdB inh | VHR inh abs | Vc quorum ag | Mtb BioA inh | PfHsp40 rescue
COc1cccc(Oc2cncnc2-c2ccc(OC)cc2O)c1 | 9 | . | 8 | 0 | 1 | 56*
CNC(=O)c1nnsc1S(=O)c1ccc(Cl)cc1 (stereo not drawn) | 7 | -2 | 7 | 0 | . | 79*
O=C(N/N=C/C(c1ccccc1)c1ccccc1)c1ccccc1F | 26 | 0 | 1 | 0 | . | -1
COc1cccc(C(CNc2ccc(S(=O)(=O)N3CCN(C)CC3)cc2[N+](=O)[O-])N(C)C)c1 (stereo not drawn) | 1 | 17* | . | i | -2 | 0
Cc1ccccc1C(C(=O)NC1CCCCC1)N(C(=O)c1ccccn1)c1cccnc1 (stereo not drawn) | 1 | 14* | 21 | -1 | -1 | -1
COc1cnc(-c2ccccn2)nc1Sc1ccc(F)cc1 | 7 | 3 | 24 | -1 | . | 37*
C[C@H](CO)N1C[C@H](C)[C@@H](CN(C)CC2CCCCC2)Oc2ccc(NC(=O)CCN3CCOCC3)cc2C1=O | 23 | 10*! | . | i | -2 | -2
CN(CCCNC(=O)C1CCC(CNS(=O)(=O)c2ccccc2)CC1)Cc1ccccc1 (stereo not drawn) | -7 | 0 | 56* | 0 | 0 | -2
CN1CCNC(=O)C1CC(=O)O (stereo not drawn) | 8 | . | 21 | -1 | 1 | -1
NNC(=O)CCc1nc2ccc(O)cc2[nH]1 | 1 | 14* | 34 | 0 | 1 | 0
O=C(Nc1ccc2oc(=O)ccc2c1)c1ccc(-c2cccc([N+](=O)[O-])c2)o1 | -4 | -10 | 58* | -3 | -1 | .
CCC(Cc1c(I)cc(I)c(N)c1I)C(=O)O (stereo not drawn) | -3 | 3 | . | 0 | -7 | 187*
CCc1ccc(C(=O)/C=C/c2ccc([N+](=O)[O-])o2)cc1 | 0 | . | 25 | i | . | 120*
Cc1c(N2C(=O)SC(CC(=O)O)C2=O)c(=O)n(-c2ccccc2)n1C (stereo not drawn) | 4 | . | 0 | 36* | 0 | 0
O=C(COC(=O)C1CCC(=O)N1)Nc1ccc(Br)cc1 (stereo not drawn) | -8 | 1 | -2 | 0 | . | 0
COc1ccc(C(=O)Nc2ccc3c(c2)C(=O)N(C)[C@@H]2CC[C@H](CC(=O)NCC4CC4)O[C@@H]2CO3)cc1 | . | 15* | . | . | -7 | .
CCOC(=O)c1c(C)[nH]c(C)c1C(=O)CSc1nc2ccccc2n1CCOC | 2 | 1 | -9 | 1 | 3 | 0
O=S(=O)(/N=C/c1c(O)ccc2ccccc12)c1ccccc1 | -2 | 0 | 54* | 0 | -2 | 2
Brc1ccc(-c2nnc(SCCC3OCCCO3)o2)cc1 | 25 | . | 38 | 4 | -7 | 1
CNC(=O)[C@@]1(Cc2ccccc2)C=C[C@@H](C)N1C(=O)OC | 0 | 1 | . | 0 | 0 | 0
COc1ccc(CCNC(=O)c2c(-c3ccccc3)noc2C)cc1OC | 1 | -2 | 6 | -4 | 1 | 4
COc1cc2c(cc1OC)C1=NC(=O)CN1C(SCc1ccccc1C)=N2 | 42 | . | 40 | . | -1 | 1
COc1ccc(-c2sc3ccccc3c2/C=C/c2ccncc2)cc1 | 19 | -2 | . | 0 | -1 | 75*
O=C(Oc1cccc(OC(=O)c2ccco2)c1)c1ccco1 | 2 | 1 | 56* | 0 | 0 | -2
CC(C)NC(=O)COc1coc(CN2CCN(Cc3ccccc3)CC2)cc1=O | -3 | 1 | 53* | i | 1 | 2
SMILES | Yp Topo-I inh | TcdB inh | VHR inh abs | Vc quorum ag | Mtb BioA inh | PfHsp40 rescue
Cc1ccc(S(N)(=O)=O)cc1NC(=O)c1ccc2c3c(cccc13)CC2 | 2 | 3 | 57* | i | 3 | 0
CN(CC(=O)Nc1ccc(F)c(F)c1F)C(=O)C1(c2ccccc2)CC1 | -5 | 2 | . | i | -1 | .
COc1cc(/C=C2/SC(=S)N(Cc3ccccc3)C2=O)ccc1OCC(=O)O | 3 | 1 | 2 | 1 | -1 | 9
O=C(NCc1ccc(OC(F)(F)F)cc1)c1cc(-c2ccccc2)nn1CC1CC(c2cccnc2)=NO1 (stereo not drawn) | 24 | . | . | i | 2 | 65*
CO[C@@H](CN(C)C(=O)c1ccc2c(c1)OCO2)[C@H](C)CN([C@H](C)CO)S(=O)(=O)c1ccccc1 | . | 1 | . | . | 9 | .
CCCCCCCCCCCC(=O)NC(C(=O)O)C(O)c1ccccc1 (stereo not drawn) | 22 | 0 | -36 | i | 0 | 59*
CCCCCn1c(=O)c(C(=O)NCCc2ccccc2)c(O)c2ccccc21 | 0 | 1 | 16 | i | -2 | -2
COc1ccc(NC(=O)Nc2cccc3c2O[C@H](CN(C)C(=O)Nc2ccc(C(F)(F)F)cc2)[C@@H](C)CN([C@H](C)CO)C3=O)cc1 | 23 | 1 | . | i | -2 | -2
Fc1ccc2c(c1)[C@H]1OCC[C@H]1[C@@H](c1ccco1)N2 | 9 | . | -5 | -12 | 0 | -1
Nc1nc2c(c(=O)[nH]1)C(c1ccccc1)C1=C(N2)c2ccccc2C1=O (stereo not drawn) | -10 | 0 | 0 | i | -2 | 0
Cc1ccc(-n2ncc(C(=O)NCC3CCN(C4CCCC4)C3)c2C2CCN(C(=O)OC(C)(C)C)CC2)cc1C (stereo not drawn) | 6 | 1 | 58* | 0 | -2 | 1
Nc1nc2n(n1)C(c1ccco1)CC(c1ccc(Cl)cc1)N2 (stereo not drawn) | 8 | . | 14 | i | -3 | 0
CC(C)(C)N1C(=O)Cc2c1nc(N)c1c(N)nc(N3CCCCC3CO)c(C#N)c21 (stereo not drawn) | -4 | . | 58* | i | -2 | 0
O=C(O)c1cccc2c1-c1ccc([N+](=O)[O-])cc1C2=O | 2 | 1 | . | i | . | -2
Cc1ccc2c(COC(=O)c3ccccc3Br)cc(=O)oc2c1 | -8 | 0 | 60* | 0 | -6 | 0
O=C(NNC1=C(C(=O)C(F)(F)F)CCC1)c1cccc(Cl)c1 | -7 | . | 4 | i | 0 | 54*
C[C@H](CO)N1C[C@H](C)[C@H](CN(C)S(=O)(=O)c2ccc(F)cc2)Oc2cc(C3=CCCC3)ccc2S1(=O)=O | . | 0 | . | . | 0 | .
O=C(N/N=C/c1ccc(O)c2ncccc12)c1cccc(Br)c1 | -10 | 2 | 5 | 2 | . | 105*
CNC(=O)c1ccc(NC(=O)/C=C/c2cccc(F)c2)cc1 | 0 | 1 | 16 | i | . | 114*
Cc1noc(C)c1NC(=O)Nc1ccc2c(c1)C(=O)N([C@H](C)CO)C[C@H](C)[C@@H](CN(C)Cc1ccc(Oc3ccccc3)cc1)O2 | . | 0 | . | . | 0 | .
